HT1080 IDH1KD tx: toxicity to HT-1080 IDH1 knockdown cells (counter line); HT-1080 IDH1 knockdown viability, ATP luminescence, 48 h; Potency, µM (series often up to 46.1 µM), for the others: at the highest dose activity, negative = toxicity, hits mostly cytotoxic; 360,000 tested, 2% active;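 further: 0% = DMSO wells and -100% = cell-free medium wells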
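Cytotoxicity counter-line: IDH1KD HT-1080, 48 h, CellTiter-Glo. Curves classed by r2, magnitude and activity.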
KB-3-1 tox: kills parental KB-3-1 adenocarcinoma cells; KB-3-1 viability, CellTiter-Glo ATP luminescence, 72 h; Potency, µM (top dose mostly 46.1 µM), actives largely listed as cytotoxic; 400,000 tested, 1.4% active; further: nearly all actives have a fitted effect of over 60% in size
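72 h, 37 °C compound treatment of KB-3-1 parental cells; CellTiter-Glo added, 10 min, luminescence read. Data corrected against DMSO-only plates and normalized before curve fitting.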
KB-V1 MDR tox: KB-V1 MDR subline cytotoxicity; KB-V1 MDR cells viability, CellTiter-Glo, 72 h; 400,000 tested, 3.4% active; Potency, µM (titrated, usually from 46.1 µM), hits mostly cytotoxic; further: nearly all actives have a fitted effect of over 60% in size
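Compound-treated KB-V1 multidrug-resistant cells, 72 h, 37 degrees C; viability by CellTiter-Glo. Fitted qHTS curves give the values.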
HT1080NT lethal: kills 2HG-producing HT-1080-NT fibrosarcoma cells; HT-1080-NT fibrosarcoma viability, CellTiter-Glo ATP luminescence, 48 h; Potency, µM (highest dose often 46.1 µM), inactives show at the highest dose activity, negative = less viability, hits mostly cytotoxic; 360,000 tested, 1.6% active; AID 686970;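 further: NT is the 2HG producing partner of a matched IDH1 knockdown line; 0% = DMSO-treated cells and -100% = media-only wells without cells; nearly all actives have a fitted effect of over 55% in size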
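HT-1080-NT fibrosarcoma cells (2HG-overproducing), 750 cells/well in RPMI with 5% FBS, dosed after 2 h and incubated 48 h at 37C. CellTiter-Glo luminescence normalized to DMSO and no-cell wells; concentration-response curves fitted and classed.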
* hit, by the source's call; i = inactive; ? = inconclusive; / = no result given; ! = not active in a repeat; [ ] = dose if it differs, or a comment. The list is not random: actives were taken first. Their share in the collection is about 5.7%. The call rests on the fitted dose curve; in most records, active means well fitted curve in the direction sought with a large enough effect; inconclusive means small, poorly fitted or top-dose-only effect, or another doubt; inactive means no such curve, though single readings can be large; an effect the other way counts as inactive or inconclusive. Unless noted, on the % scale 0 is the no-effect control and ±100 the full control effect; potency means the concentration at half of the fitted maximal effect.

SMILES	HT1080 IDH1KD tx	KB-3-1 tox	KB-V1 MDR tox	HT1080NT lethal
O=C(CC1Sc2ccccc2NC1=O)Nc1ccccc1[N+](=O)[O-] (configuration not stated)	-4.6%	i	16.4µM*	-2.8%
CCOC(=O)c1[nH]c(C)c(CCC(=O)Nc2cc(Cl)ccc2C)c1C	/	i	i	/
COc1ccc(CCNC(=O)Cc2ccccc2)cc1OC	7.2%	i	i	-4.1%
O=C(NC(Cc1ccccc1)C(=O)O)c1ccco1 (configuration not stated)	-7.5%	i	i	0.1%
COc1c(/C=N/NC(N)=S)c(C)nn1-c1ccccc1	10.0%	?	9.2µM*	7.6%
C=CCn1c(N)c(C(=O)Nc2ccccc2OC)sc1=S	2.6%	i	i	-9.5%
CCOC(=O)c1cc([N+](=O)[O-])cc([N+](=O)[O-])c1Sc1ncnc2nc[nH]c12	4.61µM*	?	?	4.61µM*
Cc1ccc(NC(=O)CSc2nnc(Cc3csc(C)n3)o2)cc1	0.6%	i	i	-6.8%
CC(C)(C)c1cc(OC(=O)c2ccccc2F)ccc1O	20.6µM*	i	i	32.6µM*
O=C1C=C(Nc2cccc3cccnc23)c2ccccc2C1=O	2.06µM*	5.8µM*	5.8µM*	?
COc1ccc(CCNC(=O)C2CCN(S(=O)(=O)N3CC(C)CC(C)C3)CC2)cc1OC (configuration not stated)	9.4%	i	20.6µM*	-21.5%
O=C(CCCc1ccccc1)N1CCN(c2ccc([N+](=O)[O-])cc2)CC1	1.6%[9.24 µM]	i	16.4µM*	-14.4%
CCOC(=O)N1CCN(c2ncnc3scc(-c4ccccc4)c23)CC1	-25.8%	i	?	-3.1%
CC(=O)N1CCc2c(sc3c2c(=O)n(CCc2ccccc2)c(=O)n3Cc2ccccc2C)C1	/	i	?	/
COc1ccccc1-c1cc2nc(C)c(CCC(=O)Nc3ccc(Br)c(C)c3)c(C)n2n1	/	i	i	/
COc1ccc2c(c1)-c1c(ssc1=S)C(C)(C)N2C(=O)CSC1=NCCS1	-21.7%	i	i	-4.4%
COc1ccc(OC)c(CCNC(=O)c2c(C)nn(-c3ccc(F)cc3)c2-n2cccc2)c1	/	?	11.6µM*	/
COc1ccc(-c2cc(=O)oc3c4c(ccc23)OCN(Cc2ccccc2)C4)cc1	/	i	i	/
Fc1ccc(CSc2nnc(-c3cnccn3)n2Cc2ccco2)cc1	3.7%	i	i	0.4%
Cc1ccc(Nc2nc(CSc3nnnn3C)cs2)cc1	1.3%	i	23.1µM*	10.7%
CCOC(=O)/C(C#N)=C/c1cn(CCOc2ccc(OC)cc2)c2ccccc12	-2.9%	i	i	-6.2%
CCN(CC)CCCNc1nc2cc(OC)c(OC)cc2c2nc(-c3ccccc3)nn12	?	23.1µM*	16.4µM*	18.4µM*
CCc1ccc(C2c3c(oc4ccc(C)cc4c3=O)C(=O)N2c2nc(C)c(C)s2)cc1 (configuration not stated)	/	i	i	/
CCOC(=O)c1c(NC(=O)COc2ccc(CC)cc2)sc2c1CCCC2	/	i	i	/
COc1ccccc1N1CCN(C(=O)c2oc3ccc(F)cc3c2C)CC1	-29.1%	?	?	-11.0%
SMILES	HT1080 IDH1KD tx	KB-3-1 tox	KB-V1 MDR tox	HT1080NT lethal
CCc1ccc(OCCCCn2c(CCNC(=O)C3CCCCC3)nc3ccccc32)cc1	/	?	i	/
CCN(CC)c1ccc(NS(=O)(=O)c2ccc(-c3cnc(C4CC4)o3)cc2)c(C)c1	/	i	i	/
O=C(c1ccccc1)c1nn(-c2ccc(Cl)cc2)cc1C(=O)c1cc2ccccc2oc1=O	-12.0%	?	7.31µM*	-3.2%
COc1ccccc1Nc1nc(-c2sc(N)nc2C)cs1	-13.0%	i	i	-9.8%
CN(C)c1cc[n+](CC(=O)Nc2ccc(Cl)c([N+](=O)[O-])c2)cc1	?	6.51µM*	i	-20.7%
O=C(Nc1cccc(S(=O)(=O)Nc2ccc(Cl)cc2)c1)c1cc2c(s1)CCCC2	20.6µM*	i	i	20.6µM*
CCn1nc(NC(=O)c2ccncc2)c2cc3cc(C)ccc3nc21	-0.2%	i	i	-7.0%
CCOC(=O)C1=C(N)n2c(s/c(=C/c3ccco3)c2=O)=C(C(=O)OC)C1c1ccco1 (configuration not stated)	14.6µM*	8.2µM*	?	13µM*
Cc1ccc(CN2CCSc3ccc(C(=O)N4CCN(c5ncccn5)CC4)cc32)cc1	9.1%	20.6µM*	20.6µM*	4.3%[9.24 µM]
CC(C)C1C(C#N)=C(N)Oc2n[nH]c(-c3ccc4ccccc4c3)c21 (configuration not stated)	?	?	8.2µM*	?
CCOc1cc(/C=C/C(=O)c2ccc(C)cc2)ccc1OCC(=O)N(C)C	?	?	14.6µM*	-24.7%
Cc1cc(C)cc(NC(=O)C2CCN(c3cc(C)nc4c(-c5ccc(Cl)cc5)c(C)nn34)CC2)c1	/	i	?	/
COc1ccccc1CNC(=O)C1CCN(S(=O)(=O)c2ccc3c(c2)OCCCO3)CC1	5.1%	i	18.4µM*	1.4%
CCOC(=O)c1cnc(-n2nc(C)cc2C)nc1NNc1nc(C)cc(C)n1	0.3%	i	i	1.7%
COc1cccc(C2C3=C(N=c4s/c(=C\c5cccc(O)c5)c(=O)n42)c2ccccc2CC3)c1OC (configuration not stated)	?	?	16.4µM*	-23.2%
CCCCc1nn2c(=O)cc(COC(=O)c3ccccc3NC(=O)c3ccccc3OC)nc2s1	/	i	i	/
CC1CCCN(c2ccc3nc4ccccc4c(=O)n3n2)C1 (configuration not stated)	-29.0%	?	7.31µM*	-26.6%
Nc1ncnc2oc(-c3ccco3)c(-c3ccco3)c12	?	i	20.6µM*	?
CC(=O)Nc1ccc(NC2=Nc3ccccc3N3C2=Nc2c(c(C)nn2-c2ccccc2)C3c2ccccc2)cc1 (configuration not stated)	16.8%	8.2µM*	?	15.6%
C/C(=N\Nc1nc2ccccc2[nH]1)c1ccc(C)o1	-0.9%	i	?	9.5%
O=C(N/N=C/c1ccc(O)cc1O)c1ccncc1	7.31µM*	?	?	?
Cc1ccc(C(=O)CN2C(=O)c3ccccc3S2(=O)=O)cc1	-2.6%	i	i	9.5%
COc1ccc(-c2nn(-c3ccccc3)cc2/C=N/NC(N)=S)cc1OC	0.651µM*	i	?	0.731µM*
O=[N+]([O-])c1ccc(COc2ccc(-c3[nH]ncc3-c3ccc(Cl)cc3)c(O)c2)cc1	23.1µM*	i	i	?
Cc1cc(C)cc(NC(=O)CN2CCCN(S(=O)(=O)c3ccc(Br)s3)CC2)c1	?	?	2.91µM*	-11.3%
CCOc1cc2ccccc2cc1C(=O)OCC(=O)Nc1ccc(Br)cc1	/	i	i	/
CC1=CC(C)(C)NC(=S)N1c1ccc2ccccc2c1	7.08µM*!	i	i	5.62µM*
CCOC(=O)C1(C)C=C(Nc2ccc(C(N)=O)cc2)C(=O)N1c1ccccc1 (configuration not stated)	/	i	i	/

High-throughput results as filed in PubChem.
